Measurements: PubChem BioAssay (NCI)
About 79,000 compounds went through this panel and 15% of them were active in at least one assay; those are over-represented in the sample as a whole. Active and inactive are the calls of the source. Cut-off read from the data, not from the text of the source: active = growth inhibition above about 70%; inactive = the rest.

What was measured:
[1] = NCI Yeast Anticancer Drug Screen. Data for the wt2 strain (AID 169);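 note: 0% = growth of vehicle-treated yeast cultures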; details: S. cerevisiae wt2 strain growth inhibition, active compounds read high
Method in brief: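 The panel's yeast strains carry defined changes in DNA repair or cell cycle genes. Each strain is grown with compound, and growth loss is scored relative to vehicle.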

[2] = NCI Yeast Anticancer Drug Screen. Data for the mlh1 strain (AID 171);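 note: 0% = growth of vehicle-treated control cultures of the same strain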; details: S. cerevisiae mlh1 strain growth inhibition, active compounds read high
Method in brief: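 Inhibition values reflect reduced yeast growth in the presence of compound, referenced to vehicle controls, using a strain chosen for its alteration in DNA repair or cell cycle control.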

[3] = NCI Yeast Anticancer Drug Screen. Data for the sgs1 strain (AID 173);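 note: 0% = growth of vehicle-only control cultures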; details: S. cerevisiae sgs1 mutant, active compounds read high
Method in brief: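 Vehicle-treated cultures served as reference for growth inhibition of a yeast strain altered in DNA damage repair or cell cycle control after compound exposure.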

[4] = NCI Yeast Anticancer Drug Screen. Data for the mlh1 rad18 strain (AID 175); details: S. cerevisiae mlh1 rad18 strain growth inhibition, active compounds read high
Method in brief: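 Inhibition values reflect reduced growth of mutant yeast versus vehicle-treated controls following compound exposure; the mutations affect DNA damage repair.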

[5] = NCI Yeast Anticancer Drug Screen. Data for the rad52 strain (AID 147);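 note: 0% = growth of vehicle-treated control cultures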; details: S. cerevisiae rad52 mutant growth inhibition, active compounds read high
Method in brief: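 Inhibition of yeast growth, referenced to vehicle controls, was the measured output for a strain with defective DNA damage repair.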

[6] = NCI Yeast Anticancer Drug Screen. Data for the wt1 strain (AID 149);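 note: 0% = growth of vehicle-treated wt1 cultures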; details: S. cerevisiae wt1 strain (SPY 50644) growth inhibition, active compounds read high
Method in brief: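 The wt1 strain was treated with compounds, and growth was compared with vehicle-treated cultures to give inhibition.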

[7] = NCI Yeast Anticancer Drug Screen. Data for the rad50EPP+ strain (AID 151);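 note: 0% = growth of vehicle-treated control cultures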; details: S. cerevisiae rad50 mutant strain, active compounds read high
Method in brief: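 Genetically defined yeast (rad50EPP+, DNA damage repair alteration) is grown with compound, and inhibition of growth is expressed relative to vehicle-treated controls.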

[8] = NCI Yeast Anticancer Drug Screen. Data for the mgt1 strain (AID 153); details: S. cerevisiae mgt1 mutant growth inhibition, active compounds read high
Method in brief: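 In the mgt1 strain, test compounds were added and growth inhibition was determined relative to vehicle-treated controls.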

[9] = NCI Yeast Anticancer Drug Screen. Data for the rad50 strain (AID 155);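 note: 0% = growth of vehicle-only cultures of the same strain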; details: S. cerevisiae rad50 strain growth inhibition, active compounds read high
Method in brief: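 Cells are treated with compound, grown, and their growth is then scored against vehicle-only cultures of the same repair-deficient yeast strain.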

[10] = NCI Yeast Anticancer Drug Screen. Data for the mec2-1 strain (AID 157); details: S. cerevisiae mec2-1 strain, active compounds read high
Method in brief: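 Each compound was tested on mec2-1 yeast, a strain altered in DNA damage repair or cell cycle control. Growth inhibition is reported relative to vehicle.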

[11] = NCI Yeast Anticancer Drug Screen. Data for the rad14 strain (AID 159);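 note: 0% = growth of vehicle-treated control cultures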; details: S. cerevisiae rad14 strain growth inhibition, active compounds read high
Method in brief: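 Readout: yeast growth inhibition, referenced to vehicle-only cultures. Strain bears a defined alteration in DNA damage repair.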

[12] = NCI Yeast Anticancer Drug Screen. Data for the sgs1 mgt1 strain (AID 161);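 note: 0% = growth of cultures given vehicle only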; details: S. cerevisiae sgs1 mgt1 strain, active compounds read high
Method in brief: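 Test agents were incubated with a DNA-repair-mutant yeast strain. Growth was then read and compared against vehicle-treated controls.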

[13] = NCI Yeast Anticancer Drug Screen. Data for the CLN2oe strain (AID 163);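 note: 0% = growth of vehicle-only control cultures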; details: S. cerevisiae CLN2oe strain, active compounds read high
Method in brief: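 First, the altered yeast strain was treated with each compound; second, its growth was measured; finally, inhibition was derived by comparison with vehicle controls.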

[14] = NCI Yeast Anticancer Drug Screen. Data for the cln2 rad14 strain (AID 165);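 note: 0% = growth equal to vehicle treated cultures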; details: S. cerevisiae cln2 rad14 strain, active compounds read high
Method in brief: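 Test compounds were added to cln2 rad14 yeast cultures; inhibition of growth was then determined by comparison with vehicle treatment.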

[15] = NCI Yeast Anticancer Drug Screen. Data for the bub3 strain (AID 167); details: S. cerevisiae bub3 mutant strain, active compounds read high
Method in brief: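 Part of a panel of yeast mutants defective in DNA damage repair or cell cycle regulation. Each strain is grown with compound, and inhibition is calculated relative to solvent-treated cultures.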

[16] = NCI Yeast Anticancer Drug Screen. Data for the rad18 strain (AID 177); details: S. cerevisiae rad18 mutant growth inhibition, active compounds read high
Method in brief: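 Steps: expose repair-mutant yeast to compound; measure growth; express as inhibition relative to vehicle control.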

[17] = at 5.0 µM (retest, dose inferred, filed as 0.5)
[18] = at 50.0 µM (retest, dose inferred, filed as 5.0)

Measured: growth inhibition

CC(C)OC(=O)Oc1ccccc1OC(=O)OC(C)C
inactive: [1]; at 1.2 µM -3% | [1]; at 3.7 µM -2% | [1]; at 11.0 µM -2% | [1]; at 33.0 µM -3% | [1]; at 100.0 µM -2% | [2]; at 1.2 µM 0% | [2]; at 3.7 µM 1% | [2]; at 11.0 µM 2% | [2]; at 33.0 µM 3% | [2]; at 100.0 µM 3% | [3]; at 1.2 µM -1% | [3]; at 3.7 µM 0% | [3]; at 11.0 µM 1% | [3]; at 33.0 µM 1% | [3]; at 100.0 µM 2% | [4]; [17] -20% | [4]; [18] -7% | [4]; at 50.0 µM -9.1%

COc1cc(C2c3cc4c(cc3OC(NNc3ccccc3)C2C)OCO4)cc(OC)c1OC (centres undefined)
active: [5]; at 33.0 µM 93% | [5]; at 100.0 µM 75% | [6]; at 33.0 µM 74% | [6]; at 100.0 µM 94% | [8]; at 33.0 µM 82% | [8]; at 100.0 µM 89% | [9]; at 33.0 µM 92% | [9]; [18] 96% | [9]; at 100.0 µM 73% | [10]; [18] 96% | [10]; at 100.0 µM 91% | [11]; at 100.0 µM 75% | [12]; [18] 97% | [13]; at 33.0 µM 89% | [13]; at 100.0 µM 79% | [14]; [18] 95% | [15]; at 11.0 µM 73% | [15]; at 33.0 µM 89% | [15]; [18] 94% | [15]; at 50.0 µM 88.2% | [15]; at 100.0 µM 83% | [1]; at 33.0 µM 96% | [1]; at 100.0 µM 90% | [3]; at 33.0 µM 88% | [3]; at 100.0 µM 94% | [4]; [18] 94% | [4]; at 50.0 µM 77% | [16]; at 33.0 µM 94% | [16]; at 100.0 µM 84%
inactive: [5]; at 1.2 µM 36% | [5]; at 3.7 µM 44% | [5]; at 11.0 µM 59% | [6]; at 1.2 µM 16% | [6]; at 3.7 µM 9% | [6]; at 11.0 µM 19% | [7]; at 1.2 µM 39% | [7]; at 3.7 µM 42% | [7]; at 11.0 µM 48% | [7]; at 33.0 µM 47% | [7]; at 100.0 µM 67% | [8]; at 1.2 µM 13% | [8]; at 3.7 µM 23% | [8]; at 11.0 µM 26% | [9]; at 1.2 µM 23% | [9]; at 3.7 µM 33% | [9]; [17] 14% | [9]; at 11.0 µM 52% | [9]; at 50.0 µM 12.3% | [10]; at 1.2 µM 2% | [10]; at 3.7 µM 5% | [10]; [17] 10% | [10]; at 11.0 µM 16% | [10]; at 33.0 µM 63% | [10]; at 50.0 µM 40.5% | [11]; at 1.2 µM -2% | [11]; at 3.7 µM 1% | [11]; at 11.0 µM 29% | [11]; at 33.0 µM 52% | [12]; [17] -4% | [12]; at 50.0 µM 20.6% | [13]; at 1.2 µM 41% | [13]; at 3.7 µM 40% | [13]; at 11.0 µM 46% | [14]; [17] 17% | [14]; at 50.0 µM 53% | [15]; at 1.2 µM 7% | [15]; at 3.7 µM 20% | [15]; [17] 19% | [1]; at 1.2 µM -2% | [1]; at 3.7 µM -13% | [1]; at 11.0 µM 41% | [2]; at 1.2 µM 16% | [2]; at 3.7 µM 23% | [2]; at 11.0 µM 24% | [2]; at 33.0 µM 26% | [2]; at 100.0 µM 30% | [3]; at 1.2 µM 29% | [3]; at 3.7 µM 37% | [3]; at 11.0 µM 34% | [4]; [17] 36% | [16]; at 1.2 µM 52% | [16]; at 3.7 µM 56% | [16]; at 11.0 µM 64%

NNc1c(F)c(F)cc(F)c1F
inactive: [5]; at 1.2 µM -11% | [5]; at 3.7 µM -19% | [5]; at 11.0 µM -21% | [5]; at 33.0 µM -11% | [5]; at 100.0 µM 21% | [6]; at 1.2 µM -28% | [6]; at 3.7 µM -27% | [6]; at 11.0 µM -20% | [6]; at 33.0 µM -26% | [6]; at 100.0 µM -14% | [7]; at 1.2 µM 2% | [7]; at 3.7 µM -1% | [7]; at 11.0 µM 21% | [7]; at 33.0 µM 54% | [8]; at 1.2 µM -17% | [8]; at 3.7 µM -23% | [8]; at 11.0 µM -17% | [8]; at 33.0 µM -6% | [8]; at 100.0 µM 7% | [9]; at 1.2 µM -15% | [9]; at 3.7 µM -22% | [9]; [17] -16% | [9]; at 11.0 µM -18% | [9]; at 33.0 µM -15% | [9]; [18] 8% | [9]; at 50.0 µM 24.8% | [9]; at 100.0 µM 25% | [10]; at 1.2 µM -37% | [10]; at 3.7 µM -35% | [10]; [17] -11% | [10]; at 11.0 µM -38% | [10]; at 33.0 µM -20% | [10]; [18] 6% | [10]; at 50.0 µM 33.1% | [10]; at 100.0 µM 35% | [11]; at 1.2 µM -25% | [11]; at 3.7 µM -25% | [11]; at 11.0 µM -27% | [11]; at 33.0 µM -21% | [11]; at 100.0 µM -4% | [12]; [17] 0% | [12]; [18] 23% | [12]; at 50.0 µM 67.9% | [13]; at 1.2 µM 0% | [13]; at 3.7 µM -4% | [13]; at 11.0 µM 3% | [13]; at 33.0 µM 18% | [13]; at 100.0 µM 26% | [14]; [17] 21% | [14]; [18] 42% | [14]; at 50.0 µM 46.9% | [15]; at 1.2 µM -11% | [15]; at 3.7 µM -18% | [15]; [17] 27% | [15]; at 11.0 µM -3% | [15]; at 33.0 µM 10% | [15]; at 100.0 µM 47% | [1]; at 1.2 µM -27% | [1]; at 3.7 µM -24% | [1]; at 11.0 µM -22% | [1]; at 33.0 µM -20% | [1]; at 100.0 µM -13% | [2]; at 1.2 µM -12% | [2]; at 3.7 µM -7% | [2]; at 11.0 µM -6% | [2]; at 33.0 µM 5% | [2]; at 100.0 µM 42% | [3]; at 1.2 µM -3% | [3]; at 3.7 µM 8% | [3]; at 11.0 µM 18% | [3]; at 33.0 µM 32% | [3]; at 100.0 µM 66% | [4]; [17] 7% | [4]; [18] 36% | [4]; at 50.0 µM 25%
active: [7]; at 100.0 µM 82% | [15]; [18] 70% | [15]; at 50.0 µM 84.6%
